Data: PubChem BioAssay (NCI)
This is part of a sample that, as a whole, favours compounds with a hit. Of some 83,000 tested, about 20% had one in any assay.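 Negative percent growth values reflect cell death: -40 means 40% of the cells present at the start died, and -100 means all died.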 Activity calls are given as the source filed them. How the source made its calls: active means growth percent below 10; inactive means the rest.

Legend:
Test in all cases: NCI-60 one-dose screen, 48 h (100 = growth as untreated, 0 = no growth, -100 = all killed)
Details in all cases: 10 µM unless noted
DU-145 prostate = test system: DU-145 prostate
MALME-3M melanoma = test system: MALME-3M melanoma
MDA-MB-231 breast = test system: MDA-MB-231 breast
RXF 393 renal = test system: RXF 393 renal
SF-268 CNS = test system: SF-268 CNS
SF-295 CNS = test system: SF-295 CNS
SF-539 CNS = test system: SF-539 CNS
UACC-257 melanoma = test system: UACC-257 melanoma
M14 melanoma = test system: M14 melanoma
HCT-15 colon = test system: HCT-15 colon
HT29 colon = test system: HT29 colon
SNB-75 CNS = test system: SNB-75 CNS
SNB-19 CNS = test system: SNB-19 CNS
PC-3 prostate = test system: PC-3 prostate
SK-MEL-5 melanoma = test system: SK-MEL-5 melanoma
LOX IMVI melanoma = test system: LOX IMVI melanoma
SK-MEL-28 melanoma = test system: SK-MEL-28 melanoma
UACC-62 melanoma = test system: UACC-62 melanoma
U251 CNS = test system: U251 CNS
K-562 leukemia = test system: K-562 leukemia

Compound | growth (DU-145 prostate) | growth (MALME-3M melanoma) | growth (MDA-MB-231 breast) | growth (RXF 393 renal) | growth (SF-268 CNS) | growth (SF-295 CNS) | growth (SF-539 CNS) | growth (UACC-257 melanoma) | growth (M14 melanoma) | growth (HCT-15 colon) | growth (HT29 colon) | growth (SNB-75 CNS) | growth (SNB-19 CNS) | growth (PC-3 prostate) | growth (SK-MEL-5 melanoma) | growth (LOX IMVI melanoma) | growth (SK-MEL-28 melanoma) | growth (UACC-62 melanoma) | growth (U251 CNS) | growth (K-562 leukemia)
O=C1C(Cl)=C(Cl)C(=O)c2c1nc1n2CCCC1 | 96.9% (inactive) | 73.2% (inactive) | 96.2% (inactive) | 99.5% (inactive) | 95.9% (inactive) | 100% (inactive) | 99.9% (inactive) | 96% (inactive) | 105% (inactive) | 103% (inactive) | 99.7% (inactive) | 126% (inactive) | 96.4% (inactive) | 88.5% (inactive) | 98.8% (inactive) | 85.8% (inactive) | 113% (inactive) | – | – | –
CC(C)c1c(C(=O)Nc2ccccc2)c(-c2ccccc2)c(-c2ccc(F)cc2)n1CC[C@@H]1CC=CC(=O)O1 | 26.3% (inactive) | 8.81% (active) | -25.6% (active) | -84.5% (active) | -33.3% (active) | 82.3% (inactive) | -18.5% (active) | 16.9% (inactive) | -11.2% (active) | -42.7% (active) | -35.6% (active) | -25% (active) | 14.2% (inactive) | -39.2% (active) | 21.7% (inactive) | -75.4% (active) | -57.1% (active) | 18.9% (inactive) | – | –
CC[C@H](Nc1cc(C)nc(N)n1)c1nc2cccc(NCc3ccc(C(=O)NO)cc3)c2c(=O)n1-c1ccccc1 | 36.4% (inactive) | 37.6% (inactive) | 0.273% (active) | -6% (active) | 27.6% (inactive) | 64.2% (inactive) | -20.6% (active) | 12.3% (inactive) | 16.3% (inactive) | 92.5% (inactive) | 10.2% (inactive) | 15.7% (inactive) | -40.3% (active) | 12.4% (inactive) | 30% (inactive) | -57.9% (active) | 5.53% (active) | – | – | –
C[C@@H]1CC[C@@H]2[C@@H]1[C@H](OC(=O)/C=C/c1ccccc1)[C@]1(C3CCCCC3)C[C@@H](OC(=O)CO)[C@@]2(C)O1 | 81.5% (inactive) | 104% (inactive) | 84.7% (inactive) | 26.9% (inactive) | 32.1% (inactive) | 87.5% (inactive) | 89.6% (inactive) | 67.8% (inactive) | 89.9% (inactive) | 66.2% (inactive) | 38.4% (inactive) | 88.4% (inactive) | 88.2% (inactive) | 22.8% (inactive) | 85.9% (inactive) | 76% (inactive) | 83.8% (inactive) | 73.3% (inactive) | – | –
CN(C)CC(=O)Nc1ccc(Cn2nnc3c2C(=O)c2nnn(Cc4ccc(NC(=O)CN(C)C)cc4)c2C3=O)cc1 | -96.2% (active) | -81.2% (active) | -14.2% (active) | -77.4% (active) | -49.1% (active) | -87.4% (active) | – | -71.1% (active) | -89.4% (active) | 1.94% (active) | – | -92.8% (active) | -75.1% (active) | 1.37% (active) | -95% (active) | -30.6% (active) | -47.5% (active) | -66.1% (active) | -82.1% (active) | –
Nc1ccc(Nc2nccc(-c3ccc4ccccc4c3)n2)cc1 | 67.4% (inactive) | 59.5% (inactive) | 46.8% (inactive) | 50.3% (inactive) | 49.9% (inactive) | 64.8% (inactive) | 55.4% (inactive) | 58.6% (inactive) | 26.8% (inactive) | 25% (inactive) | 14.3% (inactive) | 39% (inactive) | 62.9% (inactive) | 58.7% (inactive) | 47.3% (inactive) | 38.1% (inactive) | 57.2% (inactive) | 32.2% (inactive) | – | –
O=C(CO[N+](=O)[O-])Nc1ccc(C(=O)/C=C/c2ccc(Cl)cc2)cc1 | 79.9% (inactive) | 79.1% (inactive) | 55% (inactive) | 72.5% (inactive) | 44.9% (inactive) | 105% (inactive) | – | 61.2% (inactive) | 3.46% (active) | 58.9% (inactive) | -23.4% (active) | 69.7% (inactive) | 87.9% (inactive) | 27.6% (inactive) | 54.5% (inactive) | -60.9% (active) | 86.8% (inactive) | – | 14.9% (inactive) | –
O=C(CNC1C2CC3CC(C2)CC1C3)Sc1nnc2sc3ccccc3n12 (stereo not drawn) | 110% (inactive) | 95.2% (inactive) | 81.5% (inactive) | 114% (inactive) | 101% (inactive) | 94.2% (inactive) | 94.3% (inactive) | 116% (inactive) | 104% (inactive) | 105% (inactive) | 106% (inactive) | 76.5% (inactive) | – | 77.4% (inactive) | 93.9% (inactive) | 94.5% (inactive) | 112% (inactive) | 88.2% (inactive) | – | –
COc1ccc2[nH]c(=O)c(/C=C/C(=O)c3ccc(Nc4nccc(-c5ccc6ccccc6c5)n4)cc3)cc2c1 | 99.9% (inactive) | 101% (inactive) | 96.2% (inactive) | 102% (inactive) | 94.9% (inactive) | 101% (inactive) | 101% (inactive) | 95.2% (inactive) | 101% (inactive) | 110% (inactive) | 102% (inactive) | 95.7% (inactive) | 91.9% (inactive) | 98.2% (inactive) | 101% (inactive) | 100% (inactive) | 108% (inactive) | – | – | –
Cc1ccc2c(NCCCN(C)C)c3c(C)nn(C)c3nc2c1 | – | 52.7% (inactive) | 47.6% (inactive) | – | 33.2% (inactive) | 30.2% (inactive) | 36.5% (inactive) | 31.8% (inactive) | 42.5% (inactive) | 29% (inactive) | 18% (inactive) | 25.5% (inactive) | 63% (inactive) | 29.2% (inactive) | 51.3% (inactive) | 15.5% (inactive) | 57.1% (inactive) | 58.8% (inactive) | – | 9.48% (active)
COCCOc1ccc(-c2nc3ccc(-c4nc5ccc(N6CCN(C)CC6)cc5[nH]4)cc3[nH]2)cc1 | 29.7% (inactive) | -38.9% (active) | 8.21% (active) | -62.8% (active) | 7.43% (active) | 48.4% (inactive) | -30.7% (active) | 8.32% (active) | 1.05% (active) | 85.9% (inactive) | 4.98% (active) | -21.2% (active) | 7.61% (active) | 22.5% (inactive) | 11.2% (inactive) | -72.5% (active) | -39.2% (active) | -39.9% (active) | – | –
COc1cc2cc(COc3nccc(-c4ccc(Cl)cc4)n3)c(=O)[nH]c2cc1OC | 81.4% (inactive) | 45.7% (inactive) | 55.1% (inactive) | 61.9% (inactive) | 80.1% (inactive) | 97.6% (inactive) | 67.9% (inactive) | 98% (inactive) | -27.4% (active) | 63.6% (inactive) | – | 91.6% (inactive) | 77.1% (inactive) | 71.4% (inactive) | 77.2% (inactive) | 54.7% (inactive) | 40.3% (inactive) | 92.3% (inactive) | – | –
CN1CCN(Cc2ccc(NC(=O)c3[nH]ncc3Nc3ncnc4sccc34)cc2)CC1 | 7.12% (active) | 16.7% (inactive) | -4.43% (active) | -51.1% (active) | -3.74% (active) | 24% (inactive) | -30.2% (active) | 33.9% (inactive) | 22.6% (inactive) | 7.97% (active) | 17% (inactive) | -32.5% (active) | – | 6.12% (active) | -5.05% (active) | -1.47% (active) | 17.8% (inactive) | 8.83% (active) | 16.4% (inactive) | –
CN(C)CCOc1ccc(-c2nc3ccc(-c4nc5ccc(N6CCN(C)CC6)cc5[nH]4)cc3[nH]2)cc1 | 82.4% (inactive) | 24.1% (inactive) | 73.4% (inactive) | 48.3% (inactive) | 65.8% (inactive) | 54.6% (inactive) | 49.8% (inactive) | 41.2% (inactive) | 51.3% (inactive) | 101% (inactive) | 42.4% (inactive) | 89.8% (inactive) | 69.4% (inactive) | – | 37.5% (inactive) | 67.9% (inactive) | 45.3% (inactive) | 2.8% (active) | – | –
Nc1nc(-c2ccc(F)cc2)cc(-c2cnn(-c3ccccc3)n2)n1 | 104% (inactive) | 124% (inactive) | 102% (inactive) | 97.4% (inactive) | 98.8% (inactive) | 107% (inactive) | 106% (inactive) | 95.8% (inactive) | 117% (inactive) | 95.4% (inactive) | 93.5% (inactive) | 100% (inactive) | 104% (inactive) | 114% (inactive) | 104% (inactive) | 97.2% (inactive) | 107% (inactive) | 91.1% (inactive) | – | –
CC[C@H](Nc1nc(N)nc(C)c1C#N)c1nc2cccc(NCc3ccc(C(=O)NO)cc3)c2c(=O)n1-c1ccccc1 | 17.2% (inactive) | 21.5% (inactive) | 7.58% (active) | -21.7% (active) | 9.63% (active) | -3.97% (active) | -18.8% (active) | 0.817% (active) | 0.234% (active) | 38.7% (inactive) | 3.55% (active) | 14.3% (inactive) | 7.28% (active) | 5.79% (active) | -13.2% (active) | -52.6% (active) | – | -28.6% (active) | – | –
